Compound activity (PubChem BioAssay)
Hits are enriched below; roughly 7.4% of the tested compounds scored in any of these assays.
3T3 cytotox – NIH 3T3 cell cytotoxicity | Potency, µM (titrated, usually from 96.7 µM), usual class: inhibitors | NIH 3T3 viability, CellTiter-Glo ATP luminescence, 48-72 h | 4.3% of 94,000 active | AID 1345082; note: nearly all actives have a fitted effect of over 55% in size
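Cells were seeded at 400 per well, treated with pin-transferred compound, and kept 48 or 72 hr at 37 °C before CellTiter-Glo addition and luminescence imaging of cellular ATP.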
HEK cytotox – HEK 293 cell cytotoxicity; AID 1345083; Potency, µM (series often up to 115 µM), usual class: inhibitors; 6.6% of 94,000 active; HEK 293 viability, ATP luminescence (CellTiter-Glo), 48-72 h; note: nearly all actives have a fitted effect of over 60% in size
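HEK 293 seeded at 250 cells/well receive compound via pintool. After 48 or 72 hr at 37 degree Celsius, 5% CO2 and 95% humidity, CellTiter-Glo is dispensed and luminescence read following 10 min at room temperature.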
NPR1 antag – blocks ANP-stimulated signaling of human Npr1 receptor. Potency, µM (top dose mostly 46.3 µM), actives largely listed as inhibitors. HEK293 hNpr1 GloSensor cGMP, ANP-stimulated luminescence. 1.6% of 76,000 active. P16066. AID 1347048; calls by dose curve; note: nearly all actives have a fitted effect of over 60% in size
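HEK293 cells stably expressing human Npr1 and cGMP GloSensor pGS-40F, loaded 2 h with 2% GloSensor reagent, given compound 30 min at room temperature. Luminescence read before and 20 min after 0.1 nM hNppA.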
FLuc inh – blocks purified firefly luciferase enzyme activity; 2.5% of 76,000 active; Potency, µM (top dose mostly 115 µM), actives largely listed as inhibitors; purified P. pyralis luciferase, luminescence, biochemical; P08659; note: nearly all actives have a fitted effect of over 65% in size
Target sequence (P08659 whole entry, looked up): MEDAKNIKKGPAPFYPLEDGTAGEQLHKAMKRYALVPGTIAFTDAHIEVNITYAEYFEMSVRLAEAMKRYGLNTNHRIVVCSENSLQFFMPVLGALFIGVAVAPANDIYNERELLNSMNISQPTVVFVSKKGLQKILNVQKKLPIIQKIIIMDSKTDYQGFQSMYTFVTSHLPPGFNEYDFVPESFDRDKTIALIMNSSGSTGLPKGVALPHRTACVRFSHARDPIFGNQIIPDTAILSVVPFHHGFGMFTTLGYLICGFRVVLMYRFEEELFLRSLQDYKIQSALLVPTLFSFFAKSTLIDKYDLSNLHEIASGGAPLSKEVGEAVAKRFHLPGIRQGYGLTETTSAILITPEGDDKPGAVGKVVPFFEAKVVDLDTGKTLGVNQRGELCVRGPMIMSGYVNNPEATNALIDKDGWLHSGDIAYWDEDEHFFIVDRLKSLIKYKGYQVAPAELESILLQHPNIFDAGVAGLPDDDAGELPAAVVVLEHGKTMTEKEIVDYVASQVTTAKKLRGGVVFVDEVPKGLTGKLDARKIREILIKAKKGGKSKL
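FLuc 10nM, D-luciferin 10uM, ATP 10uM, Mg acetate 10mM, Tris acetate pH 7.5, Tween/BSA; cpd qHTS; enzyme added last; CCD luminescence.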
SNCA expr inh – inhibitors of alpha-synuclein (SNCA) gene expression; HEK-293 SNCA-luciferase knock-in, luminescence, 24 h; Potency, µM (doses to about 57.2 µM), usual class: inhibitors; 0.17% of 140,000 active; AID 1671194; note: nearly all actives have a fitted effect of over 45% in size
HEK293 viab – counter-screen for SNCA expression inhibitors: cell viability; Potency, µM (top dose mostly 57.1 µM), usual class: cytotoxic; HEK-293-SNCA-luc viability, GF-AFC fluorescence, 24 h; AID 1671193; 0.12% of 150,000 active; note: nearly all actives have a fitted effect of over 30% in size
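Cytotoxicity counterscreen: after 24 h compound treatment of genome-edited SNCA-luciferase HEK-293 cells, live-cell protease substrate GF-AFC read by fluorescence after 30 min; activity scaled between DMSO (0%) and medium-only (-100%), curves Hill-fitted.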
Npr1 antag conf – confirmation of human Npr1 natriuretic peptide receptor antagonists. shares compounds with NPR1 antag. HEK293 hNpr1 cGMP GloSensor luminescence, ANP-stimulated. Potency, µM (top dose mostly 57.6 µM), usual class: inhibitors. 76% of 1,400 active. AID 1347044; calls by dose curve; note: nearly all actives have a fitted effect of over 70% in size
Npr2 selectivity – selectivity test of Npr1 antagonists against human Npr2; shares compounds with NPR1 antag; HEK293 hNpr2 GloSensor cGMP luminescence, CNP-stimulated; Potency, µM (series often up to 57.6 µM), hits mostly inhibitors; 67% of 1,400 active; AID 1347046; calls by dose curve; note: nearly all actives have a fitted effect of over 70% in size
FLuc inh counter – FLuc enzyme inhibition, Npr1 counter-screen. purified FLuc enzyme, luminescence, Km substrate. 0.7% of 1,400 active. Potency, µM (highest dose often 57.6 µM), hits mostly inhibitors. shares compounds with NPR1 antag
GloSensor ctrl – reduces cGMP signal in GloSensor control cells; shares compounds with NPR1 antag; HEK293 GloSensor cGMP, SNP-stimulated, luminescence; Potency, µM (titrated, usually from 57.6 µM), most hits filed as inhibitors; 69% of 1,400 active; AID 1347051; calls by dose curve; note: nearly all actives have a fitted effect of over 70% in size
Large screens that a line does not name were inactive (follow-up assays come after a bar, where shown); ! = not confirmed by another sample; [ ] = dose if it differs, or a comment. Unless noted, calls come from the whole dose curve; as a rule, active = well fitted curve in the direction sought with a large enough effect; inconclusive = small, poorly fitted or top-dose-only effect, or another doubt; inactive = no such curve, though single readings can be large; an effect the other way counts as inactive or inconclusive.

COc1ccc(C2(C(=O)N3CCC[C@H]3c3nc(-c4ccccc4Cl)no3)CC2)cc1	3T3 cytotox inconclusive, HEK cytotox inconclusive, NPR1 antag 10µM | Npr1 antag conf 22µM | Npr2 selectivity 22µM | FLuc inh counter inactive | GloSensor ctrl 24µM
Cc1ccc(C2Cn3nnc(-c4noc(-c5ccoc5)n4)c3CO2)cc1 (stereo not given)	NPR1 antag inconclusive | Npr1 antag conf inconclusive | Npr2 selectivity inconclusive | FLuc inh counter inactive | GloSensor ctrl inactive
O=C(C1CCCC1)N1CCC(CCOc2ccc(F)cc2)C1 (stereo not given)	3T3 cytotox inconclusive, HEK cytotox inconclusive, NPR1 antag inconclusive | Npr1 antag conf inconclusive | Npr2 selectivity inconclusive | FLuc inh counter inactive | GloSensor ctrl 21.7µM
COc1ccc2oc(CNC(=O)c3cc(CC(C)C)nn3C)nc2c1	HEK cytotox inconclusive, NPR1 antag 12.6µM | Npr1 antag conf 17.2µM | Npr2 selectivity 17.2µM | FLuc inh counter inactive | GloSensor ctrl 15.3µM
O=C(OCc1ccccc1)N1CCCN(c2cc(C3CC(O)C3)ncn2)CC1 (stereo not given)	HEK cytotox inconclusive, NPR1 antag 8.91µM | Npr1 antag conf 15.3µM | Npr2 selectivity 15.3µM | FLuc inh counter inactive | GloSensor ctrl 13.7µM
Cc1nc(C(=O)N2CCC(c3nnc(Cn4cccn4)n3C)CC2)cs1	none
Cn1ccc2c(C(=O)NCc3cccnc3)nc(-c3cccc4cc[nH]c34)cc21	3T3 cytotox inconclusive, HEK cytotox inconclusive, NPR1 antag inconclusive, HEK293 viab inconclusive | Npr1 antag conf inconclusive | Npr2 selectivity inconclusive | FLuc inh counter inactive | GloSensor ctrl inactive
OCC1(CN2CCCC2)CCN(Cc2c(Cl)cccc2Cl)CC1	3T3 cytotox inconclusive, HEK cytotox inconclusive
COc1ccc(-c2noc(Nc3cc(OC)cc(OC)c3)n2)cc1	3T3 cytotox inconclusive, HEK cytotox inconclusive, FLuc inh inconclusive
C[S+](=O)([O-])N1CCCN(c2ccc3nnc(-c4ccccc4)n3n2)CC1	3T3 cytotox inconclusive (no result: NPR1 antag, FLuc inh, SNCA expr inh, HEK293 viab)
CS(=O)(=O)N1CCC(C2CCN(C(=O)NCCc3ccccc3)C2)CC1 (stereo not given)	none
Cc1nc(N2CCC(C(=O)Nc3ccc(F)c(Cl)c3)CC2)cc(C(F)(F)F)n1	3T3 cytotox inconclusive, HEK cytotox 25.1µM, NPR1 antag 11.2µM, SNCA expr inh inconclusive | Npr1 antag conf 21.7µM | Npr2 selectivity 21.7µM | FLuc inh counter inactive | GloSensor ctrl 21.7µM
CC(C)C(=O)N1CCC2(CC1)OC(=O)N(Cc1ccccc1C#N)C2(C)c1ccccc1 (stereo not given)	3T3 cytotox inconclusive
COc1ccc(C(=O)N2CCC3(CC2)CC(c2cccc(C(F)(F)F)c2)=NO3)cc1	3T3 cytotox 22.4µM!, HEK cytotox 35.5µM!, NPR1 antag 11.2µM | Npr1 antag conf 24.3µM | Npr2 selectivity 27.3µM | FLuc inh counter inactive[6.39 µM] | GloSensor ctrl inconclusive
COc1ccc(C(=O)Nc2ccc(-c3noc([C@@H]4CCCN4Cc4c[nH]c5ccccc45)n3)cn2)cc1	3T3 cytotox inconclusive, HEK cytotox inconclusive, NPR1 antag 10µM, SNCA expr inh inconclusive, HEK293 viab inconclusive | Npr1 antag conf 11µM | Npr2 selectivity 19µM | FLuc inh counter inactive | GloSensor ctrl 11µM
O=C(NCc1ccccc1)c1ccccc1OC1CN(Cc2ccsc2)C1	3T3 cytotox 28.2µM, HEK cytotox inconclusive, SNCA expr inh inconclusive | Npr1 antag conf inconclusive | Npr2 selectivity inactive | FLuc inh counter inactive | GloSensor ctrl inactive
FC(F)(F)c1ccc(N2C3CCC2CN(Cc2cccc(-c4cccnc4)c2)C3)cc1	HEK cytotox inconclusive (no result: NPR1 antag, FLuc inh) | Npr1 antag conf 7.7µM | Npr2 selectivity 9.7µM | FLuc inh counter inactive | GloSensor ctrl 6.1µM
Cc1ccc(OCCC2CCN(C(=O)Cc3cccnc3)C2)cc1 (stereo not given)	HEK cytotox inconclusive, NPR1 antag inconclusive | Npr1 antag conf inconclusive | Npr2 selectivity inconclusive | FLuc inh counter inactive | GloSensor ctrl inconclusive
COc1ccc(C2Cn3nnc(C(=O)N4CCN(C(=O)c5ccc(F)cc5)CC4)c3CO2)cc1 (stereo not given)	HEK cytotox inconclusive, NPR1 antag inconclusive, SNCA expr inh inconclusive | Npr1 antag conf 21.7µM | Npr2 selectivity inconclusive | FLuc inh counter inactive | GloSensor ctrl 21.7µM
N#Cc1cccc(CN[C@H]2CO[C@H]3[C@@H]2OC[C@H]3OC(=O)Nc2ccc(Oc3ccccc3)cc2)c1	3T3 cytotox inconclusive, HEK cytotox inconclusive, NPR1 antag 17.8µM | Npr1 antag conf 21.7µM | Npr2 selectivity 21.7µM | FLuc inh counter inactive | GloSensor ctrl 19.3µM
COCCN1Cc2[nH]nc(-c3cc(OC)ccc3OC)c2CC1=O	3T3 cytotox inconclusive
COC(=O)[C@@H]1Cc2c([nH]c3ccccc23)[C@H]2C[C@@H](N3CCOCC3)C[C@@H](c3ccccc3)N21	3T3 cytotox inconclusive, HEK cytotox inconclusive
COc1ccc(CN2C[C@H]3CN(Cc4ccc([N+](=O)[O-])cc4)CCN3C2=O)cc1	3T3 cytotox inconclusive, HEK cytotox inconclusive, NPR1 antag 22µM | Npr1 antag conf 16µM | Npr2 selectivity 18µM | FLuc inh counter inactive | GloSensor ctrl 16µM
O=C(c1cccc(Br)c1)N1CCCC2(CNc3ncccc3[S+](=O)([O-])N2)C1 (stereo not given)	none (no result: NPR1 antag, FLuc inh, SNCA expr inh, HEK293 viab)
COC(=O)C1=CO[C@@H](O[C@@H]2O[C@H](CO)[C@@H](O)[C@H](O)[C@H]2O)[C@@H]2[C@@](C)(O)[C@@H](O)C[C@]12O	none (no result: 3T3 cytotox, HEK cytotox, NPR1 antag, FLuc inh, SNCA expr inh)
COc1ccc(C(=O)C2CCCN(Cc3csc(C(C)=O)c3)C2)c(OC)c1 (stereo not given)	3T3 cytotox inconclusive, HEK cytotox inconclusive
COc1ccc(CN2CCN3C(=O)N(Cc4ccc(OC)cc4)C[C@H]3C2)cc1	3T3 cytotox inconclusive, HEK cytotox inconclusive, NPR1 antag 14µM, SNCA expr inh inconclusive | Npr1 antag conf 13µM | Npr2 selectivity 18µM | FLuc inh counter inactive | GloSensor ctrl 14µM
COc1cccc(-c2ccc(CN3CCCC(c4nc5ccc(C)cc5c(=O)[nH]4)C3)cc2)c1 (stereo not given)	3T3 cytotox 28.2µM!, HEK cytotox 25.1µM, NPR1 antag 11.2µM, SNCA expr inh inconclusive | Npr1 antag conf 17.2µM | Npr2 selectivity 21.7µM | FLuc inh counter inactive | GloSensor ctrl 17.2µM
